# PLK1 PBD inh = inhibitors of human PLK1 polo-box domain binding | P53350 | AID 720504 | Potency, µM, for inactives: max response, negative = inhibition, usual class: inhibitors | 2.8% of 360,000 active | Plk1 PBD binding of FITC phosphopeptide, fluorescence polarization; also: series mostly up to about 57 µM; nearly all actives have a fitted effect of over 65% in size
# Target sequence (P53350 whole entry, looked up, the tested form may be a part): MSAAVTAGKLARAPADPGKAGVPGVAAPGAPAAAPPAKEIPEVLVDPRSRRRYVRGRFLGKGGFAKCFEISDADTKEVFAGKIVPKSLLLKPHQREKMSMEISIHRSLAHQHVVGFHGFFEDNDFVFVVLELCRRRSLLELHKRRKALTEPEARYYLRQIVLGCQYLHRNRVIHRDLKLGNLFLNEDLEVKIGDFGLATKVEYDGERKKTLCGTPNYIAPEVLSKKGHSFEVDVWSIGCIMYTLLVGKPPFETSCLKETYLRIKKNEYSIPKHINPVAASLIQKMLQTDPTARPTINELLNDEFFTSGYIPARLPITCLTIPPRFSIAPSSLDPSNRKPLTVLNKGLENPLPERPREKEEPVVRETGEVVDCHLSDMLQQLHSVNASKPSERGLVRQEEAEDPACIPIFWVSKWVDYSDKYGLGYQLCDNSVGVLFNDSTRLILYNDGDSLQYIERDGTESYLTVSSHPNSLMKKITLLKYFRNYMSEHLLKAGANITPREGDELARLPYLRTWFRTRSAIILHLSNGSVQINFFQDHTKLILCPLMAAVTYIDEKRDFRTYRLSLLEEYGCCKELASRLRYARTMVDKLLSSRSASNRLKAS
# DT40 TDP1 no CPT = qHTS for Inhibitors of human tyrosyl-DNA phosphodiesterase 1 (TDP1): qHTS in cells in absence of CPT. AID 686978, 2013. DT40 Tdp1-/- hTDP1 cells, no CPT, ATP luminescence, 48 h. Potency, µM (series often up to 46.2 µM), inactives show at the top dose activity change, negative = growth inhibition, hits mostly inhibitors. 15% of 420,000 active; also: nearly all actives have a fitted effect of over 55% in size
#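 Chicken DT40 Tdp1-/- cells complemented with human TDP1, screened without camptothecin (DMSO vehicle only), 400 cells/well. Compounds pin-transferred, cells incubated at 37 °C for at least 48 hr. Growth read as ATP-dependent luminescence (CellTiter-Glo, 30 min at RT).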
# TDP1 inh = blocks human tyrosyl-DNA phosphodiesterase 1 | Q9NUW8 | recombinant TDP1, AlphaScreen DNA substrate cleavage | Potency, µM (titrated, usually from 130 µM), inactives show top-dose activity change, negative = inhibition, usual class: inhibitors | 0.28% of 350,000 active | AID 485290; also: nearly all actives have a fitted effect of over 40% in size
#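 Tdp1 1 nM final; 15 min RT w/ cpd; substrate 15 nM, 5 min; beads 10 ug/ml, 10 min; AlphaScreen read. Neg ctrl: no enzyme.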
# VDR inh = inhibitors of human vitamin D receptor; AID 504847; Potency, µM, for inactives: max response, negative = inhibition, hits mostly inhibitors; VDR-SRC2-3 peptide fluorescence polarization, 2 h; P11473; 0.93% of 400,000 active
#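 Two reagent solutions held at 4 deg C in the dark were dispensed, compounds pinned at 23 nl, and the mixture incubated 2 h at room temperature. Read-out: fluorescence polarization of VDR–SRC2-3 peptide binding.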
# GCN5L2 inh = inhibitors of human GCN5L2 histone acetyltransferase. Q92830. 0.21% of 390,000 active. AID 504327. GCN5L2 HAT assay, ThioGlo1 CoA-SH fluorescence. Potency, µM (series often up to 58.9 µM), without a hit: at the highest dose activity change, negative = inhibition, usual class: inhibitors
#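 qHTS, 1536-well. 20nM enzyme, pH 7.5 HEPES/EDTA/Tween-20 buffer; 15 min compound preinc., RT. Start: 75uM H3(1-25), 70uM AcCoA, 50uM ThioGlo1. Read Ex340/Em540 at t=0 (autofluorescence flag) and t=20 min.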
# DT40 TDP1 CPT = DT40-hTDP1 cell growth loss with CPT; chicken DT40 Tdp1-/-;hTDP1 cells + 20 nM CPT, ATP luminescence, 48 h; Potency, µM (top dose mostly 46.2 µM), for inactives: at the top dose activity change, negative = growth inhibition, usual class: inhibitors; 12% of 420,000 active; also: nearly all actives have a fitted effect of over 55% in size
#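 Chicken DT40 Tdp1-/- cells complemented with human TDP1, 400 cells/well, exposed to compounds plus 20 nM camptothecin for at least 48 h at 37 C; viability read as ATP content by CellTiter-Glo luminescence.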
# TbPYK inh = Trypanosoma brucei pyruvate kinase inhibition, cherry-pick confirmation. recombinant TbPYK, Kinase-Glo ATP luminescence. Potency, µM (doses to about 76.9 µM), inactives show at the top dose activity change, negative = inhibition, hits mostly inhibitors. shares compounds with PLK1 PBD inh. AID 720569. 67% of 890 active; also: nearly all actives have a fitted effect of over 70% in size
# TbPYK ADP-Glo = TbPYK inhibition, orthogonal confirmation; shares compounds with PLK1 PBD inh; recombinant TbPYK, ADP-Glo luminescence, 60 min; Potency, µM (titrated, usually from 76.9 µM), without a hit: at the top dose activity change, negative = inhibition, usual class: inhibitors; 62% of 890 active; also: nearly all actives have a fitted effect of over 75% in size
# An asterisk follows results filed as active; ? = inconclusive; . = not tested or not shown; [ ] = remark or other dose. Rows were chosen to be rich in hits. Some 18% of all compounds tested hit in one or more screens of this group. Calls follow the shape of the dose curve; as a rule, active = well fitted curve in the direction sought with a large enough effect; inconclusive = small, poorly fitted or top-dose-only effect, or another doubt; inactive = no such curve, though single readings can be large; an effect the other way counts as inactive or inconclusive. % is scaled to controls: 0 for no effect and ±100 for the full control effect; potency is read from the fitted curve at half-maximal effect.
SMILES,PLK1 PBD inh,DT40 TDP1 no CPT,TDP1 inh,VDR inh,GCN5L2 inh,DT40 TDP1 CPT,TbPYK inh,TbPYK ADP-Glo
O=C1NC(=O)C(=Cc2ccc(N3CCOCC3)cc2)C(=O)N1,9.47µM*,-20.9%,-2.3%,25.5%,2.5%,-11.7%,25.1µM*,?
CCOP(=O)(C1=C(O)C(=O)C(C(C)(C)C)=CC1=O)c1ccccc1 (stereo not given),?,-9.1%,0.0%,?,-6.7%,-2.0%,?,?
C[C@H](CCC(=O)O)[C@H]1CC[C@@H]2[C@@H]3[C@@H](O)C[C@H]4C[C@@H](O)CC[C@@]4(C)[C@H]3CC[C@@]21C,.,.,11.8%[21 µM],-20.4%,7.6%[21.4 µM],.,.,.
COc1cccc(-n2c(-c3ccoc3)nc3ccccc3c2=O)c1,-5.3%,?,7.0%,-11.4%,-1.8%,?,.,.
COc1cc2[nH]c(=O)n(-c3ccc(C)cc3)c(=O)c2cc1OC,-10.9%,-1.5%,5.0%,-6.2%,-2.8%,-14.2%,.,.
CCCCn1c(-c2nn(C)cc2Cl)n[nH]c1=S,-12.0%,?,4.0%,6.4%,-19.2%,-12.2%,.,.
CCOC(=O)[C@]12Cc3ccccc3[C@H]1N(C(C)C)C(=O)c1ccccc12,?,23.1µM*,.,.,.,?,22.4µM*,31.6µM*
Cn1c(-c2ccccc2)c(P(=S)(c2ccccc2)c2ccccc2)c2ccccc21,.,.,0.3%,.,.,.,.,.
COc1cc(O)c(C(=O)O)c(-c2cc(O)c(O)cc2C)c1,?,16.4µM*,.,-21.4%,0.6%,4.61µM*,2µM*,10µM*
CC(=O)NC(Cc1ccc(N(CCCl)CCCl)cc1)C(=O)NC(C(=O)O)C(C)C (stereo not given),-4.5%,-21.3%,5.1%,-11.6%,3.8%,-8.7%,.,.
CC(=O)Nc1ccc(C=C2C(=O)NC(=O)NC2=O)cc1,-29.2%,-0.2%,.,?,.,4.4%,15.8µM*,17.8µM*
C[C@]12CC[C@@H]3c4ccc(O)c(O)c4CC[C@H]3[C@@H]1CC[C@@H]2O,?,13µM*,8.7%,-15.3%,-11.0%,25.9µM*,10µM*,10µM*
CN1Cc2ccccc2-n2nncc2C1,-13.1%,0.7%,.,1.9%,.,-8.6%,.,.
O=c1c2ccccc2nc(-c2ccccc2)n1-c1ccccc1O,-2.3%,?,2.5%,-16.6%,?,?,.,.
COc1cc2c3cc1Oc1c(OC)c(OC)cc4c1C(Cc1cccc(c1)Oc1ccc(c(O)c1)CC3N(C)CC2)N(C)CC4 (stereo not given),.,0.4%,10.2%[56.1 µM],4.2%,?,2.3%,.,.
CN(C)CCO,.,8.9%,7.1%,2.7%,3.4%,-7.9%,.,.
O=C1NC(=O)C(=Cc2coc3ccc(O)cc3c2=O)C(=O)N1,26.7µM*,20.6µM*,.,?,-2.3%,16.4µM*,14.1µM*,?
NC1CCc2cc(O)c(O)cc2C1 (stereo not given),1.4%,13µM*,12.1%,-7.3%,-14.3%,20.6µM*,-94.8%,28.2µM*
Cc1cc(N2CCCCC2)ccc1C=C1C(=O)N(C)C(=S)N(C)C1=O,3.36µM*,?,5.8%,?,-21.2%,?,20µM*,?
C=CCN,.,.,5.1%,12.2%,-27.9%,.,.,.

# Bioassay records: PubChem BioAssay, National Center for Advancing Translational Sciences (NCATS)
